Reference: PubChem BioAssay AID602474 (National Center for Advancing Translational Sciences (NCATS), 2012)
Inconclusive results are not listed. Activity calls are given as the source filed them. Calls follow the shape of the dose curve; as a rule, active = well fitted inhibition curve with a large enough effect; inconclusive = small, poorly fitted or top-dose-only effect; inactive = no such curve, though single readings can be large or run the other way.

The compounds below were run against Luciferin 4-monooxygenase (Photinus pyralis) (UniProt P08659) (assay: FLuc inhibitory activity for the follow-up compounds in a biochemical assay with a commercial detection reagent - BriteliteTM Plus (PerkinElmer)). Conditions: purified FLuc, Britelite Plus luminescence; series mostly up to 38.3 µM; activity change, negative = inhibition: at the top concentration.
Sequence of Luciferin 4-monooxygenase (Photinus pyralis) (P08659 whole entry, looked up): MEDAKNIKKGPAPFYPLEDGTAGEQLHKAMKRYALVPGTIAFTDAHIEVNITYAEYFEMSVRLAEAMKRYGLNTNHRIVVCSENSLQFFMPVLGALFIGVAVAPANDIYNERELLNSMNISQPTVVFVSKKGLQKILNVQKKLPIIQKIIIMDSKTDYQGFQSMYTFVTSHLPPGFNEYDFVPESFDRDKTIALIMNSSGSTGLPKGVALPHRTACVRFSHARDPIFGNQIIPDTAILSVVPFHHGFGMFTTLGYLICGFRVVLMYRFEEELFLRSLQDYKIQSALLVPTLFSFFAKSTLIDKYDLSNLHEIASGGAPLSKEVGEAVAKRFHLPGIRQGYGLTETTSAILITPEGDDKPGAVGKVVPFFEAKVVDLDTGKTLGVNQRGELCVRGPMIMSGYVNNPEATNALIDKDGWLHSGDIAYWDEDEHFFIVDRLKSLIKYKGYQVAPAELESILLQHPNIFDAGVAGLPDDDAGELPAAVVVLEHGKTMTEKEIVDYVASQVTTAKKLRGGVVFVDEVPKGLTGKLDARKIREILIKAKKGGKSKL
From the text: NCGC Assay Overview: Firefly (Photinus pyralis) luciferase is one of the most commonly used transcriptional reporters. It is considered one of the more dynamically responsive reporters - that is, responsive to changes in reporter transcription - as it requires no post-translational modifications and is enzymatically active directly after protein synthesis (Wood, 1998). With no endogenous expression in mammalian cells and without the requirement of external excitation, it offers very little background signal, thus generally providing excellent signal to background for most assays. Previous profiling work to determine the prevalence of compounds that affect FLuc enzymatic activity (PubChem AID 411) identified that ~3% of the MLSMR library (then at ~72K) inhibited FLuc (Auld et al., 2008). […] Of the compounds identified in this profile that inhibited FLuc, 151 compounds were selected for further analysis, in an effort to better understand their mode of inhibiting FLuc. The assay described here was to determine the activity of the compounds in a FLuc assay that used a commercial formulation of detection reagent (BriteliteTM Plus; PerkinElmer).
NCGC Assay Protocol Summary: Reagents: Britelite Plus detection reagent; 50mM Tris acetate, pH 7.5; 10nM P. pyralis luciferase (Sigma #L9506) Control compounds used were two known firefly luciferase inhibitors (3-(5-(3-chlorophenyl)-1,2,4-oxadiazol-3-yl)benzoic acid and 5-(2-fluorophenyl)-3-phenyl-1,2,4-oxadiazole), and DMSO. Assay Summary: Three microliters of buffer containing firefly luciferase (final concentrations: 50mM Tris acetate, 10nM P. pyralis luciferase) are dispensed into each well of a Greiner white, solid-bottom 1536-well format plate using a flying reagent dispenser (FRD). These assay plates were then treated with 23nL of compound or DMSO using a Kalypsys pin tool, which allows for delivery of a 12-point intraplate titration of each compound to the assay plate (quantitative HTS), with final compound concentrations ranging from approximately ~38uM to 0.2nM. Three microliters of 2X Britelite Plus detection reagent was then delivered by FRD to each well. Luciferase activity was then measured using a ViewLux CCD imager (PerkinElmer), with an average exposure time of 2-30 seconds (2X binning, medium/high gain).

| SMILES | activity change, negative = inhibition | Potency |
| --- | --- | --- |
| COc1ccc2nc(NC(=O)c3ccc(S(=O)(=O)N4CCCC(C)C4)cc3)sc2c1 (stereo not given) | -22.2% (inactive) | – |
| COc1ccccc1C(=O)Nc1ccc(C(=O)Nc2ccccc2C(=O)O)cc1 | 14.6% (inactive) | – |
| COc1c(C)cccc1C(=O)Nc1ccc(-c2nc3ccccc3s2)c(Cl)c1 | – | 7.11 µM (active) |
| O=C(O)c1cccc(NC(=O)c2ccccc2NC(=O)c2ccccc2F)c1 | -10.9% (inactive) | – |
| O=C(O)c1cccc(NC(=O)c2cccc(S(=O)(=O)N3CCc4ccccc4C3)c2)c1 | -5.63% (inactive) | – |
| O=C(O)c1cccc(NC(=O)c2ccccc2NC(=O)c2ccco2)c1 | -7.53% (inactive) | – |
| c1ccc2sc(-c3ccc4c(c3)OCO4)nc2c1 | – | 1.79 µM (active) |
| COc1ccc2nc(NC(=O)c3ccc([N+](=O)[O-])o3)sc2c1 | – | 3.56 µM (active) |
| CC(=O)Nc1cccc(-c2nc3ccccc3s2)c1C | -17.2% (inactive) | – |
| Cc1ccc2sc(-c3ccc(N)cc3)nc2c1 | – | 0.798 µM (active) |
| Cc1ccc(C(=O)Nc2cccc(C(=O)O)c2)cc1S(=O)(=O)N1CCCCC1 | – | 2.83 µM (active) |
| CCOc1ccc(C(=O)Nc2cccc(C(=O)O)c2)cc1Cl | – | 7.11 µM (active) |
| Cc1ccc(S(=O)(=O)N2CCN(C(=O)c3ccccc3-c3nc4ccccc4s3)CC2)c(C)c1 | 14.2% (inactive) | – |
| Nc1ccc(-c2nc3ccc(N)cc3s2)cc1 | – | 0.565 µM (active) |
| O=C(O)c1ccc(NC(=O)c2ccccc2NC(=O)c2ccccc2Cl)cc1 | -8.33% (inactive) | – |
| COc1ccc2nc(NC(=O)c3cccc(S(=O)(=O)N4CCOCC4)c3)sc2c1 | 20% (inactive) | – |
| O=C(Nc1ccccc1C(=O)O)c1cccc(NC(=O)c2ccc(Br)o2)c1 | -13.3% (inactive) | – |
| O=C(Nc1ccccc1C(=O)O)c1cccc(NC(=O)c2ccccc2Cl)c1 | -1.17% (inactive) | – |
| O=C(O)c1cccc(NC(=O)c2ccc(COc3ccc(Cl)cc3)cc2)c1 | 8.38% (inactive) | – |
| CCc1noc(C)c1C(=O)Nc1nc2ccc(OC)cc2s1 | – | 0.0504 µM (active) |

| SMILES | activity change, negative = inhibition | Potency |
| --- | --- | --- |
| CN(C)S(=O)(=O)c1ccc(C(=O)Nc2ccccc2C(=O)O)cc1 | -14.3% (inactive) | – |
| CCOc1ccc2nc(NC(=O)c3cc([N+](=O)[O-])ccc3N3CCOCC3)sc2c1 | -22.5% (inactive) | – |
| O=C(Nc1ccccc1C(=O)O)c1ccccc1 | -22.6% (inactive) | – |
| Cc1ccc(C(=O)Nc2ccccc2C(=O)O)cc1S(=O)(=O)N1CCCCCC1 | – | 8.95 µM (active) |
| O=C(Nc1ccccc1C(=O)O)c1cccc(NC(=O)c2ccccc2Br)c1 | -2.59% (inactive) | – |
| O=C(Nc1ccccc1C(=O)O)c1cc(S(=O)(=O)Nc2ccccc2)ccc1Cl | 1.24% (inactive) | – |
| Cc1ccc(C(=O)Nc2cccc(C(=O)O)c2)cc1S(=O)(=O)N1CCCC1 | – | 2.25 µM (active) |
| O=C(O)c1ccc(NC(=O)c2ccccc2NC(=O)c2ccccc2Br)cc1 | -11.6% (inactive) | – |
| COc1ccc(CC(=O)Nc2cccc(C(=O)Nc3ccccc3C(=O)O)c2)cc1OC | -7.35% (inactive) | – |
| Cc1ccc(C(=O)O/N=C(\N)c2ccccn2)cc1 | – | 0.0283 µM (active) |
| Nc1ccc2nc(-c3ccccc3)sc2c1 | – | 0.634 µM (active) |
| Cc1ccccc1C(=O)Nc1cccc(C(=O)Nc2ccccc2C(=O)O)c1 | 0.207% (inactive) | – |
| Nc1ccc2nc(-c3ccc(O)cc3)sc2c1 | – | 1.13 µM (active) |
| COc1ccc2nc(NC(=O)C3CCN(S(=O)(=O)c4cccnc4)CC3)sc2c1 | 37.8% (inactive) | – |
| CC(C)c1ccc(-c2nc3ccccc3s2)cc1 | – | 0.0225 µM (active) |
| Cc1c(NS(C)(=O)=O)cccc1-c1nc2ccccc2s1 | -34.5% (inactive) | – |
| COc1cc(OC)cc(C(=O)Nc2ccc(-c3nc4ccccc4s3)c(C)c2)c1 | – | 0.113 µM (active) |
| O=C(COC(=O)c1ccccc1[N+](=O)[O-])c1ccc2c(c1)OCO2 | – | 0.0179 µM (active) |
| O=C(Nc1ccccc1C(=O)O)c1ccc(NC(=O)C2CC2)cc1 | – | 4.49 µM (active) |
| COc1ccc(Br)cc1C(=O)Nc1ccc(C(=O)O)cc1 | -10.9% (inactive) | – |
